# Screening data as filed in PubChem.
# Many of the other results were omitted from the sample, so hits are more common in it than they were.
# GluA2 TARP mod = modulators of AMPA receptor GluA2-stargazin complexes | O88602+P19491 | HEK293 GluA2+stargazin, membrane potential dye (FDSS), glutamate EC50; hits were called plate by plate, in both directions | calls only at 30 µM | 40,000 compounds, 3.5% hits | AID 1259245;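 active = any of four per-well response measures lying three or more SD from its plate-wide compound average, in either direction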
# GIRK2 activator = Activators of human GIRK2-containing channels; activation (% efficacy), % for hits at 75 µM; P48051; AID 1259324; HEK293 GIRK2/NPY4 cells, thallium flux fluorescence; 34,000 tested, under 10 active;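 active = primary screen hit, no activity in plain HEK293 cells, and in GIRK2-only cells above 5% efficacy rising with concentration; inactive = the rest, including fluorescent compounds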;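 also: efficacy is normalized control-subtracted fluorescence 15 s after thallium addition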
# Target sequence (P48051 whole entry, looked up): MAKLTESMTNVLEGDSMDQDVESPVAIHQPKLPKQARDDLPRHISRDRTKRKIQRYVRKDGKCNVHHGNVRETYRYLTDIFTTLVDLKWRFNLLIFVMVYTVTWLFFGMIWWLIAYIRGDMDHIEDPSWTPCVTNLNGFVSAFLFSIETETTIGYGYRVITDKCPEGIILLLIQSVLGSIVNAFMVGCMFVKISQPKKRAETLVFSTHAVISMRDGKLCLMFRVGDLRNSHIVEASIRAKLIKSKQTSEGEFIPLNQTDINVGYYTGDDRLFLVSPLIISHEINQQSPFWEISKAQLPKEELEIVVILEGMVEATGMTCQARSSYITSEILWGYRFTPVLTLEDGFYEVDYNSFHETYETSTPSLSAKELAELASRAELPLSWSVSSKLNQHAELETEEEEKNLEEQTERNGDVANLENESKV
# An asterisk follows results filed as active; i = inactive; / = no result shown; + = active, no number; [ ] = another dose, or the depositor's remark.
SMILES,GluA2 TARP mod,GIRK2 activator
O=C(Nc1ccc(N2CCCS2(=O)=O)cc1)Nc1cccc(Cl)c1,+,i
Cc1cc(NC(=O)c2ccc(F)cc2F)n(-c2nc3c(cnn3-c3ccc(C)c(C)c3)c(=O)[nH]2)n1,/,i
O=S(=O)(NCC(c1cccs1)N1CCOCC1)c1cccc(Cl)c1 (configuration not stated),i,/
COCCn1c(=NC(=O)CS(=O)(=O)c2ccc(OC)cc2)sc2cc(F)cc(F)c21,i,i
CC1CCN(CC(O)COCCOc2ccc(Br)cc2)CC1 (configuration not stated),+,i
Cc1cc(C)c(NC(=O)C(=O)NCCc2ccc3c(c2)CCCN3C)c(C)c1,i,/
COc1ccc(S(=O)(=O)Nc2nc(CCC(=O)NCCC3=CCCCC3)cs2)cc1,i,i
Cc1ccc(C(CNC(=O)c2cccs2)N2CCOCC2)cc1 (configuration not stated),i,i
Cn1cc(/C=C2\SC(=O)N(CCC(=O)O)C2=O)c2ccccc21,i,/
O=c1ccc(-c2cccs2)nn1CCCNS(=O)(=O)c1cccc(C(F)(F)F)c1,+,i
O=c1ccc(-c2ccco2)nn1CCCNS(=O)(=O)c1ccc2c(c1)OCCO2,i,i
CN(C)CCNC(=O)CCN1C(=O)c2ccccc2S1(=O)=O,i,i
Cc1cc(NC(=O)Cc2ccc(S(C)(=O)=O)cc2)n(-c2ccccc2)n1,i,i
CN1C(=O)Cc2cc(NC(=O)Nc3ccc(Cl)c(Cl)c3)ccc21,i,i
NC(=O)Cc1csc(NC(=O)c2ccc3c(c2)ncn3-c2ccccc2)n1,i,i
Cn1c(=O)c2cc(C(=O)NCCCN3CCCC3=O)sc2n(C)c1=O,+,i
Cc1cc(N2CCCC2)nc(N2CCN(C(=O)c3ccccc3)CC2)n1,+,/
CCc1ccccc1NC(=O)C(=O)NCCc1ccc(Cl)cc1,i,i
O=C(Nc1ccc2c(c1)CN(C(=O)c1cccs1)CC2)c1ccc2nsnc2c1,i,i
Cc1noc(C2CN(S(=O)(=O)c3cccc(Cl)c3C)C2)n1,+,i
O=C(CCc1ccccc1)Nc1cccc(N2CCCC2=O)c1,i,i
Cn1c(=O)c2c(nc(N3CCOCC3)n2CCCc2ccccc2)n(C)c1=O,i,/
COc1coc(C(=O)Nc2ccc(F)c(F)c2)cc1=O,+,i
CCCc1nnsc1C(=O)Nc1ccc2c(c1)CN(C(=O)c1ccco1)CC2,i,i
O=C(NCCCN1CCOCC1)C(=O)Nc1ccc(F)c([N+](=O)[O-])c1,+,i
SMILES,GluA2 TARP mod,GIRK2 activator
CCc1nnc(NS(=O)(=O)c2ccc(NC(=O)c3cc4cc([N+](=O)[O-])ccc4s3)cc2)s1,+,/
CC(C)c1nnc(C2CCN(S(=O)(=O)c3ccc4c(c3)CCCC4)CC2)o1,+,i
CCCCS(=O)(=O)NCC#CCN1CCc2ccccc2C1,i,i
Cc1ccc(Cl)cc1N1CCN(C(=O)c2cc3cc(Br)ccc3oc2=O)CC1,i,i
COc1ccc(NC(=O)NCC(c2ccccc2Cl)N(C)C)cc1OC (configuration not stated),+,i
COc1cc(/C=C2\SC(=S)N(c3cccc(C)c3C)C2=O)ccc1O,+,/
CC(C)(C)n1ncc2c(=O)n(NC(=O)c3cc(Br)ccc3Cl)cnc21,+,i
CSc1ccccc1NC(=O)C(=O)NCC(O)(c1cccs1)C1CC1 (configuration not stated),i,i
COc1ccc(CCNC(=O)CC2CCCCN2S(=O)(=O)c2ccc(Cl)cc2)cc1 (configuration not stated),+,/
COc1ccc(Cl)cc1S(=O)(=O)Nc1cc(Cl)ccc1O,i,i
O=C(Nc1ccccc1Cl)c1ccc(=O)n(Cc2ccccc2F)c1,i,i
COc1ccc(CNc2ccc(S(=O)(=O)C(C)(C)C)nn2)cc1,/,i
CCOc1ccc2ccccc2c1C(=O)NCc1nc(C)no1,/,i
CCc1ccc(Oc2cc(N3CCC(C(=O)NCc4ccc(SC)cc4)CC3)ncn2)cc1,i,i
COc1cccc(C(CNC(=O)C(=O)Nc2cc(C)nc3ccccc23)N2CCOCC2)c1 (configuration not stated),i,i
COC(=O)c1ccc2c(=O)n(Cc3ccc(C(=O)NC4CCCC4)cc3)c(=S)[nH]c2c1,i,i
CCCn1c(=O)c2sc(N3CCCC3)nc2n(CC(=O)Nc2ccc(OC)cc2OC)c1=O,/,i
O=C(COc1ccc2c(=O)c(-c3ccccc3)coc2c1)c1ccc(F)cc1,i,/
COc1cc(-c2nnc(NC(=O)c3ccc(C(C)=O)cc3)o2)cc(OC)c1OC,+,/
Cc1csc(NC(=O)Cc2cc(-c3ccc4c(c3)OCO4)on2)n1,i,i
CSCCC(C)(O)CNS(=O)(=O)c1ccc(C(C)C)cc1 (configuration not stated),i,i
CCOC(=O)C1CCN(C(=O)C2(c3cccs3)CCOCC2)CC1,i,i
O=c1c2sccc2nc(SCc2nc(-c3ccccc3)no2)n1Cc1ccccc1,i,i
COc1ccc(NC(=O)Cn2cnc3c(sc4ncccc43)c2=O)cc1Cl,i,i
CN(C)S(=O)(=O)c1ccc(C(=O)Nc2ccc3ncsc3c2)cc1,i,i
SMILES,GluA2 TARP mod,GIRK2 activator
Cc1cccn2c(=O)c(C(=O)NCCCN3CCOCC3)c(O)nc12,+,i
Cc1nc(N2CCN(C(=O)COc3ccccc3)CC2)cc(-n2ccnc2)n1,i,i
CCOc1cc(C(=O)NCC2COC3(CCCCC3)O2)cc(OCC)c1OCC (configuration not stated),i,i
O=C(Nc1cccc([N+](=O)[O-])c1)c1ccc(=O)n(Cc2cccc([N+](=O)[O-])c2)c1,i,i
O=C(c1ccccc1Oc1ccccc1)N1CCC(c2cccs2)CC1,i,i
O=C(Nc1cccc([N+](=O)[O-])c1)C(=O)Nc1ccc2c(c1)OCO2,i,/
CC1CC(C)CN(S(=O)(=O)c2c(F)cccc2F)C1 (configuration not stated),+,/
Cn1cccc1C(CNC(=O)C(=O)Nc1ccc2c(c1)OCCO2)N1CCCCCC1 (configuration not stated),i,i
O=C(Nc1ccc(SCC(=O)N2CCc3ccccc32)nn1)c1ccccc1,i,i
CC(C)N(CC#CCNS(=O)(=O)c1ccc2ccccc2c1)C(C)C,+,/
O=C(Nc1ccc(F)cc1)N1CCC(CNS(=O)(=O)c2cccs2)CC1,/,i
COc1ccc(-c2ccc(N3CCN(C(=O)c4cnc5ccccc5n4)CC3)nn2)cc1,i,i
CCOc1ccc2nc(N(Cc3ccncc3)C(=O)/C=C/c3cccc([N+](=O)[O-])c3)sc2c1,i,i
COCCn1c(N)c(-c2nc3ccccc3n2C)c2nc3ccccc3nc21,+,i
CCOC(=O)CCC(=O)N1CCC(c2nnc(C3CC3)o2)CC1,i,i
CN(C)C(CNS(=O)(=O)c1cc(Cl)ccc1Cl)c1cccn1C (configuration not stated),+,i
O=C(CSc1nc(=O)n(CCCO)c2c1CCCC2)NCc1ccc2c(c1)OCO2,i,i
Cc1ccc(Cn2c(=O)c3c(nc4oc(-c5ccc(F)cc5)cn43)n(C)c2=O)cc1,+,i
